# Measurements reported in PubChem BioAssay.
# The source made the active and inactive calls.
# Experiments:
# [1] = small molecules captured by biotinylated probe aFSTL3 – biochemical, small-molecule microarray, fluorescence 635/667, stem cell growth factor project, primary screen (AID 1064); conditions: higher = more signal;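 further: measures binding of the biotinylated anti-FSTL3 antibody to printed compounds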
# [2] = binders from COS7 lysate, DM2A8 probe, primary screen, torsin A project, cell lysate, small-molecule microarray, fluorescence 635/667 (AID 1065); conditions: higher = more signal, COS7 lysate expressing mutant human TOR1A
# [3] = small molecules captured by biotinylated probe aFGF2 – biochemical, small-molecule microarray, fluorescence 635/667, stem cell growth factor project, primary screen (AID 1067); conditions: higher = more signal;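 further: measures binding of biotinylated aFGF2 protein to printed compounds on slides; z-score merges feature fluorescence and signal-to-noise across triplicate slides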
# [4] = small molecules captured by biotinylated probe aFGF10 – biochemical, small-molecule microarray, fluorescence 635/667, stem cell growth factor project, primary screen (AID 1071); conditions: higher = more signal;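 further: score merges 667 nm spot intensity and signal to noise from triplicate slides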
# [5] = target: Neurogenic locus notch homolog protein 2 (Homo sapiens) (UniProt Q04721); assay: small molecules binding Notch2 protein – biochemical, small-molecule microarray, 635 nm fluorescence, stem cell growth factors, primary screen (AID 1073); conditions: higher = more signal
# [6] = target: Pro-neuregulin-1, membrane-bound isoform (Homo sapiens) (UniProt Q02297); assay: small molecules binding neuregulin-1 protein – biochemical, small-molecule microarray, fluorescence 635/667, psychiatric disease protein project, primary screen (AID 1075); conditions: NRG1 binding, 635 nm fluorescence, higher = more signal;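 further: score combines 667 nm spot fluorescence with signal to noise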
# [7] = system: Neuregulin-1 EGF-like domain; assay: small molecules binding NRG1 EGF domain – biochemical, small-molecule microarray, 635 nm fluorescence, primary screen (AID 1081); conditions: higher = more signal;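 further: binding of the protein to compounds printed on small-molecule microarray slides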
# [8] = FRG1 expression reporter modulators in myotubes – cell-based, C2C12 myotubes, firefly/Renilla luciferase, luminescence, FRG1 inhibition for FSHD, primary screen (AID 1084); conditions: FRG1 promoter luciferase, higher = more signal, called active from +8 up or from −8 down
# [9] = small molecules captured by biotinylated probe aFST – biochemical, small-molecule microarray, fluorescence 635/667, stem cell growth factor project, primary screen (AID 1086); conditions: higher = more signal;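 further: score merges 667 nm fluorescence with signal-to-noise of each printed compound spot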
# [10] = binders of probe aHhip on microarray, primary screen, stem cell growth factor project, biochemical, small-molecule microarray, fluorescence 635/667 (AID 1087); conditions: higher = more signal;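 further: score merges spot fluorescence at 667nm with spot signal to noise ratio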
# [11] = system: PRMT1 (protein arginine N-methyltransferase 1); assay: small molecules binding arginine methyltransferase PRMT1 – biochemical, small-molecule microarray, 635 nm fluorescence, primary screen (AID 1088); conditions: higher = more signal;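 further: binding of Prmt1 protein to compounds spotted on small-molecule microarray slides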
# [12] = growth effects on S. cerevisiae YJM789 – YJM789 clinical isolate, OD600, 24 h, basal, primary screen (AID 1089); conditions: higher = more signal, called active from +8 up or from −8 down;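 further: growth of clinical yeast isolate S. cerevisiae YJM 789 seeded 1000 cells per well; test concentration not given here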
# [13] = S. pombe growth modifiers, basal conditions – strain 972, OD600, 24 h, no modulator, primary screen (AID 1090);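 further: basal condition with compound alone and no growth modifier present; test concentration not given here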; conditions: S. pombe 972 growth, higher = more signal, called active from +8 up or from −8 down
# [14] = budding yeast growth modifiers under rapamycin – strain BY4716, OD600, 96 h, primary screen (AID 1091); further: test concentration not given here; conditions: S. cerevisiae BY4716 + rapamycin, higher = more signal, called active from +8 up or from −8 down
# [15] = target: Torsin-1A-interacting protein 2 (Homo sapiens) (UniProt Q8NFQ8); assay: small molecules binding lysate-expressed LULL1 – cell lysate, human LULL1 lysate, 635/667 nm fluorescence, primary screen (AID 1092); conditions: small-molecule microarray, hLULL1 lysate binding, 635 nm fluorescence; higher = more signal;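 further: probe is lysate of COS7 cells overexpressing human LULL1; score merges per-feature 667 nm fluorescence with signal-to-noise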
# [16] = optical density change of DRC41 E. coli – strain DRC41, OD650, 24 h, E. coli filamentation project, primary screen (AID 1093);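 further: MC1000 strain lacking acrAB efflux and sulA so SOS filamentation is blocked; test concentration not given here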; conditions: E. coli DRC41 growth, higher = more signal, called active from +8 up or from −8 down
# [17] = probe aLefty2 binding to arrayed compounds – biochemical, biotinylated probe, 635/667 nm fluorescence, primary screen (AID 1094); conditions: small-molecule microarray, higher = more signal;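 further: score merges spot fluorescence near 667 nm with spot signal-to-noise ratio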
# [18] = system: Noggin (protein binding on small-molecule microarray); assay: small molecules binding Noggin protein – biochemical, 635/667 nm fluorescence, primary screen (AID 1095); conditions: 635 nm fluorescence, higher = more signal;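 further: score merges 667 nm feature fluorescence with signal to noise over triplicate slides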
# [19] = target: Neurogenic locus notch homolog protein 3 (Homo sapiens) (UniProt Q9UM47); assay: small molecules binding NOTCH3 protein – biochemical, 635/667 nm fluorescence, primary screen (AID 1096); conditions: small-molecule microarray, 635 nm fluorescence, higher = more signal
# [20] = probe aEGFR binding to arrayed compounds – biochemical, biotinylated probe, 635/667 nm fluorescence, primary screen (AID 1097); conditions: small-molecule microarray, higher = more signal;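 further: probe is a biotinylated anti-EGFR antibody binding compounds printed on slides; score combines fluorescence near 667 nm and signal to noise of each spot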
# Sequence of Neurogenic locus notch homolog protein 2 (Homo sapiens) (Q04721 whole entry, looked up, canonical isoform): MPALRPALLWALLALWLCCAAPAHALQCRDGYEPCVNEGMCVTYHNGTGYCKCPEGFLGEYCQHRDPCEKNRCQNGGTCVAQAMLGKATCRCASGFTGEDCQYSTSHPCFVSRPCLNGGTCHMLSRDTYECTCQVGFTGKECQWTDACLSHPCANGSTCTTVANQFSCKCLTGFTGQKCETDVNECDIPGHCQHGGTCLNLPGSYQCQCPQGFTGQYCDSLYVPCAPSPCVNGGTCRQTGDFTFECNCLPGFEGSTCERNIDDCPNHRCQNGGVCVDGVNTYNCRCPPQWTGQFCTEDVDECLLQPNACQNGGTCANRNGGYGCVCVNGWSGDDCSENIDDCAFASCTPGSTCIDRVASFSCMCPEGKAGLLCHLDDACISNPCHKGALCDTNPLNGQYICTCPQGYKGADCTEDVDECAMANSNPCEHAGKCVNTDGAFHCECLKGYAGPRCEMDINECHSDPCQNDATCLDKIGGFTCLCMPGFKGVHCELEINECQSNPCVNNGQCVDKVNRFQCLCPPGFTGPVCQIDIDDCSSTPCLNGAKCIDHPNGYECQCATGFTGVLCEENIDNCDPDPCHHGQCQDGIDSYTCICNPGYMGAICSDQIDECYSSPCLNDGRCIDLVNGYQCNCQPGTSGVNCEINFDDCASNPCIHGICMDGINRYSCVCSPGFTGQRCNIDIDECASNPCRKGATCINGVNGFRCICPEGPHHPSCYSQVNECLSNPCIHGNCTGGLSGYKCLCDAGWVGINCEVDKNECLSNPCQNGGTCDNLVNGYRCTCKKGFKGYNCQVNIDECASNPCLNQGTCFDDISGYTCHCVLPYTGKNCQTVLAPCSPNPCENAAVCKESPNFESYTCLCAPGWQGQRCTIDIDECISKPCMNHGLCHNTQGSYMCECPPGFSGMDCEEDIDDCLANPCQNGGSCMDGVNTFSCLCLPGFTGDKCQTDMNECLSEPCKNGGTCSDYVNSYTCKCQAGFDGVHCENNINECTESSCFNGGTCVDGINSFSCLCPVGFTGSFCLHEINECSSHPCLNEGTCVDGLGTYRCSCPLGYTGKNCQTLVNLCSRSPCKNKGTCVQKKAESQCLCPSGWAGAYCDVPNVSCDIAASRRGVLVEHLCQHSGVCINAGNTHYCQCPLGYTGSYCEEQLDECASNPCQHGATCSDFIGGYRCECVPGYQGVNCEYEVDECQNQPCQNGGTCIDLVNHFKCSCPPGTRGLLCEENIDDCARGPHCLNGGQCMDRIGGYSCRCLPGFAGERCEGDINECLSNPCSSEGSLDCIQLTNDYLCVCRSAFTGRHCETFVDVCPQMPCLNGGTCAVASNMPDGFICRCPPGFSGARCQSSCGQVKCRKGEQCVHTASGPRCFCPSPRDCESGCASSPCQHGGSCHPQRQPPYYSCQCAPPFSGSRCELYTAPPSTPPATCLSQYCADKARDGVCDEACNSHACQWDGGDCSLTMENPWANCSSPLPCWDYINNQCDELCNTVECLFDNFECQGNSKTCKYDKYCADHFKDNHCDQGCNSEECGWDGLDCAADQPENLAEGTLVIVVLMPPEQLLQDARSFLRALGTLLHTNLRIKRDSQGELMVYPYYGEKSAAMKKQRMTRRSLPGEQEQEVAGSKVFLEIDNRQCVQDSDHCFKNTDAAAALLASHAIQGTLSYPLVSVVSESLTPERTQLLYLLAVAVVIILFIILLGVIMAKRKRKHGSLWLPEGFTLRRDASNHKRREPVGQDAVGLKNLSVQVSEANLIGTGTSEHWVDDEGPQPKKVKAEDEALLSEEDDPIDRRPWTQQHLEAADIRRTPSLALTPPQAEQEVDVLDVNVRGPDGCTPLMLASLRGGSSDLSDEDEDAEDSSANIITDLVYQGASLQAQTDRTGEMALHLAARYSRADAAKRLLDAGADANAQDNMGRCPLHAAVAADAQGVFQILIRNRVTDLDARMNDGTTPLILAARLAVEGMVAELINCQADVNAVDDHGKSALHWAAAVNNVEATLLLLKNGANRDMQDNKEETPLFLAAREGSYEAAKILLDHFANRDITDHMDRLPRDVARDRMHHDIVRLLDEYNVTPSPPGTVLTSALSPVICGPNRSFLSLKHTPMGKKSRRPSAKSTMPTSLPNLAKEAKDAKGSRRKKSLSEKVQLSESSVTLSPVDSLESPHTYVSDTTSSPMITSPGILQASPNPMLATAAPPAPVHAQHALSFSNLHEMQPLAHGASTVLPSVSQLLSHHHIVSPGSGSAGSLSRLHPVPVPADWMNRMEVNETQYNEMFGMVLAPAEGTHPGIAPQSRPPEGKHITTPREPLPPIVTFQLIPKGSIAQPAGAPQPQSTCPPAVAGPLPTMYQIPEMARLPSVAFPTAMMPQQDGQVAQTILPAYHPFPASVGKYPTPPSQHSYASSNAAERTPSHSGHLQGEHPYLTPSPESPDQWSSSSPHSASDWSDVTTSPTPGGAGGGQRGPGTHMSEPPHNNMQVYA
# Sequence of Pro-neuregulin-1, membrane-bound isoform (Homo sapiens) (Q02297 whole entry, looked up, the tested form may be a part, canonical isoform): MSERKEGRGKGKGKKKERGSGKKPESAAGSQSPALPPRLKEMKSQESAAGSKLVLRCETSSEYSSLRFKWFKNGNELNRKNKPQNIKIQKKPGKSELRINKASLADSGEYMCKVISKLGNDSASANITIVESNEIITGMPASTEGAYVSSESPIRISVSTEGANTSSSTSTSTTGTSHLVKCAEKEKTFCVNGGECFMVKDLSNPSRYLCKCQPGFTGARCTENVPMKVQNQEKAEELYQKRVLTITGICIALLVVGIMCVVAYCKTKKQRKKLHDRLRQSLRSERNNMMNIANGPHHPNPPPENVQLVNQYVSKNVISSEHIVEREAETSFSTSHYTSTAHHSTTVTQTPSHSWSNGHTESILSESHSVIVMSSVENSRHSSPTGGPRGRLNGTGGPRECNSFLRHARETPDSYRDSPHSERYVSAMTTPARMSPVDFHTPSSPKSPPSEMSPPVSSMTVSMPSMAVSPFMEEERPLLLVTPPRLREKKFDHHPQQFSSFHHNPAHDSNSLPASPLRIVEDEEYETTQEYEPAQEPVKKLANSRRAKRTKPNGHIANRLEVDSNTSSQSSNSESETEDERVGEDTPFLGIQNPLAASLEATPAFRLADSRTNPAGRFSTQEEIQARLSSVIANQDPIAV
# Sequence of Torsin-1A-interacting protein 2 (Homo sapiens) (Q8NFQ8 whole entry, looked up): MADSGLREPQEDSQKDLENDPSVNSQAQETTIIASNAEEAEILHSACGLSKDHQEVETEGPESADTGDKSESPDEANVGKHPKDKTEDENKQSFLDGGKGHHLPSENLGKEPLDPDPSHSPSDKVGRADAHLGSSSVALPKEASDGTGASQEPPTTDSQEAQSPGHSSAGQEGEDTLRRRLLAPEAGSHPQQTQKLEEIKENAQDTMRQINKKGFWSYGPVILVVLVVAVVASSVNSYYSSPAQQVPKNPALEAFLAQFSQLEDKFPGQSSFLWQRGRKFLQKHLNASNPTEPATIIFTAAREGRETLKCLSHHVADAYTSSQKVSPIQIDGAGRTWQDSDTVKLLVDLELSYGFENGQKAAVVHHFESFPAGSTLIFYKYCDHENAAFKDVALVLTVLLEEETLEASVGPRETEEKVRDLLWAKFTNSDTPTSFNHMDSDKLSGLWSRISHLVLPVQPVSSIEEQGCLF
SMILES,composite z-score [1],composite z-score [2],composite z-score [3],composite z-score [4],composite z-score [5],composite z-score [6],composite z-score [7],z-score [8],composite z-score [9],composite z-score [10],composite z-score [11],z-score [12],z-score [13],z-score [14],composite z-score [15],z-score [16],composite z-score [17],composite z-score [18],composite z-score [19],composite z-score [20]
C=CCC(OC(C)=O)[C@@H]1[C@@H](N(Cc2ccc(-c3cccc(C(F)(F)F)c3)o2)C(=O)Cc2ccc(OC)cc2)c2cc(OCCCO)ccc2N1C(=O)Cc1ccc(OC)cc1 (stereo not given in full),-0.0741,0.185,-0.0739,-0.118,-0.17,0.783,-0.92,0.0712 (inactive),-0.239,-0.16,-0.0091,-0.816 (inactive),-0.566 (inactive),-0.918 (inactive),-0.106,1.48 (inactive),-0.107,-0.239,-0.869,-0.178
CCCCN1CC=CC23O[C@@H]4C=CCCOC(=O)C4[C@H]2C(=O)N(CCCO)[C@@H]3C1=O (stereo not given in full),-0.0115,-0.265,-0.147,-0.609,-1.08,-0.931,-0.053,0.211 (inactive),-0.277,-0.191,-0.253,-0.174 (inactive),-0.788 (inactive),-0.497 (inactive),-0.748,1.02 (inactive),-0.172,0.217,-1.68,-0.244
C=CCC(OC(C)=O)[C@@H]1[C@@H](N(Cc2ccc(-c3ccccc3)cc2)C(=O)c2ccc(C)cc2)c2cc(OCCCO)ccc2N1C(=O)Cc1ccc(OC)cc1 (stereo not given in full),-0.0305,0.0667,-0.078,0.27,-0.0045,-0.369,-0.453,-1.32 (inactive),0.255,-0.0994,1.1,-2.3 (inactive),-1.13 (inactive),-0.713 (inactive),0.178,1.26 (inactive),-0.166,0.0438,0.338,-0.109
C=CCNC(=O)[C@H]1[C@@H]2C(=O)O[C@@H](c3ccccc3)[C@@H](c3ccccc3)N2[C@@H](c2ccc(O)cc2)[C@]12C(=O)Nc1ccc(C#Cc3ccc(OC)cc3)cc12,-0.523,0.396,-0.0158,0.357,1.27,0.384,1.07,0.0523 (inactive),0.786,0.473,1.49,-0.209 (inactive),1.14 (inactive),0.832 (inactive),2.86,-0.451 (inactive),0.369,0.41,1.12,0.469
COCCn1c(C(=O)N2CCCC2)cc2c1C[C@H]1CN(C(=O)c3ccccc3)[C@@](Cc3ccc(OC)cc3)(C(=O)OC)[C@@H]21,1.42,1.86,0.264,0.43,1.64,2.12,0.905,-1.1 (inactive),0.602,-0.0994,0.0027,-2.08 (inactive),0.422 (inactive),-0.651 (inactive),1.72,0.0251 (inactive),0.656,-0.843,1.1,0.147
CN1C(=O)C2C=CC(C(O)C(c3ccccc3)c3ccccc3)N(Nc3ccccc3)C2C1=O (stereo not given),-0.0907,0.403,0.0814,0.868,1.48,1.94,1.21,-0.704 (inactive),1.37,-0.131,1.55,-0.272 (inactive),-0.346 (inactive),-0.125 (inactive),3.46,-1.7 (inactive),0.0336,-0.152,1.05,0.0209
Cn1c2c(c3ccccc31)C(=O)C1NC2C=CC1(C)C(=O)OCc1ccccc1 (stereo not given),1.03,0.979,-0.176,-1.31,-1.15,1.06,0.467,-1.52 (inactive),-0.478,-0.0645,0.417,-0.566 (inactive),0.35 (inactive),-0.233 (inactive),3.1,-1.01 (inactive),-0.0097,-2.04,-0.258,-0.264
[N-]=[N+]=NCc1ccccc1C[C@]1(C(=O)NCc2ccccc2)COC(c2ccc(OCCCO)cc2)=N1,0.0555,0.808,0.0111,0.157,0.472,1.17,0.931,-3.06 (inactive),0.534,-0.166,1.01,1.67 (inactive),0.816 (inactive),36 (active),3.12,1.21 (inactive),-0.0438,0.0869,-0.146,-0.0828
COCCOC(=O)N1C(=O)[C@@]2(c3cc(C#Cc4ccc(OC)cc4)ccc31)[C@H](C(N)=O)[C@H]1C(=O)O[C@H](c3ccccc3)[C@H](c3ccccc3)N1[C@@H]2c1ccc(O)cc1,-0.39,-0.343,-0.167,-0.206,-1.64,-0.55,-0.297,0.961 (inactive),-1.05,-0.376,-1.57,-0.613 (inactive),-0.0532 (inactive),0.333 (inactive),-0.839,1.84 (inactive),-0.264,-2.13,-1.35,-0.627
CCCC[C@@H]1C[C@H]1[C@@H](NC(=O)c1ccccc1)c1ccccc1,0.343,-0.0895,0.15,0.14,0.18,-0.392,-0.303,-0.0327 (inactive),1.14,2.02,-0.352,0.588 (inactive),1.02 (inactive),1.54 (inactive),0.981,-0.404 (inactive),0.302,0.226,0.571,0.104
C=C[C@H](C)[C@H](O)c1ccc(OCCO)cc1,0.254,-0.716,-0.243,-1.14,-2.21,-0.758,-0.694,5.78 (inactive),-0.91,-0.204,-0.647,0.132 (inactive),-0.404 (inactive),-0.539 (inactive),-1.2,0.943 (inactive),0.19,-1.19,-1.11,-0.397
CC(C)NC(=O)[C@@H]1c2ccccc2C(=O)N(C2CCCCC2)[C@H]1c1ccc(CO)cc1,0.0605,0.562,0.0703,0.74,0.851,1.15,1,0.492 (inactive),0.333,-0.216,0.4,-0.455 (inactive),0.0765 (inactive),0.13 (inactive),1.48,0.0495 (inactive),0.25,-0.123,0.108,0.262
COc1ccc([Si](C)(C)[C@H]2[C@H](CC(=O)N3CCC[C@H]3CO)O[C@@]3(C(=O)N(Cc4cccc(N5CCC5=O)c4)c4ccccc43)[C@@H]2C)cc1,-0.226,0.149,0.0496,1,1.01,0.865,1.32,-4.15 (inactive),0.774,-0.253,1.55,-0.795 (inactive),0.289 (inactive),-0.743 (inactive),2.6,1.24 (inactive),0.226,1,1.13,0.133
COc1cc(NN2C(C(O)c3ccccc3)C=CC3C(=O)N(c4ccccc4)C(=O)C32)cc(OC)c1OC (stereo not given),-0.0824,0.215,0.135,1.13,1.56,1.87,1.38,0.556 (inactive),1.08,-0.194,1.34,0.694 (inactive),-0.933 (inactive),0.126 (inactive),3.5,-0.288 (inactive),0.17,0.833,1.03,0.016
OCCCc1cc[n+](Cc2cccc(OC(F)(F)F)c2)cc1,0.451,0.451,-0.085,-0.389,0.272,0.564,1.47,1.7 (inactive),0.676,-0.125,1.54,-0.747 (inactive),-3.01 (inactive),0.71 (inactive),3.24,-1.65 (inactive),0.2,0.962,1.04,-0.0084
C=C[C@H](OC)[C@@H](OC(=O)Nc1ccc(SC)cc1)c1ccc(OCCO)cc1,0.0168,0.594,-0.0307,0.778,-0.21,0.121,1.41,5.3 (inactive),-0.0503,-0.249,1.15,0.458 (inactive),-0.339 (inactive),0.513 (inactive),2.67,1.15 (inactive),-0.0478,-0.555,-0.179,0.507
O=C(NCC(O)CO)[C@@]1(Cc2ccccc2)COC(c2ccc(OCCCO)cc2)=N1 (stereo not given in full),0.213,-0.0995,-0.083,0.138,-0.0908,0.736,0.698,0.518 (inactive),0.112,-0.12,-0.546,0.0965 (inactive),-0.92 (inactive),-0.639 (inactive),1.1,0.869 (inactive),-0.0809,-0.891,-1.18,0.132
O=c1cccc(-c2ccccc2)o1,-0.0048,-0.313,-0.0996,0.062,0.197,-0.356,0.811,2.03 (inactive),-0.0103,0.113,-0.159,-1.42 (inactive),-3.79 (inactive),-0.482 (inactive),-0.568,-0.528 (inactive),-0.18,-0.124,-0.435,-0.136
COc1ccc([Si](C)(C)[C@H]2[C@H](CC(=O)N3Cc4ccccc4C[C@H]3CO)O[C@@]3(C(=O)N(Cc4cccc(I)c4)c4ccccc43)[C@@H]2C)cc1,-0.0638,2.29,-0.0158,0.142,0.379,0.438,0.853,-2.84 (inactive),-0.186,0.289,1.55,-0.413 (inactive),0.603 (inactive),2.75 (inactive),-0.48,1.2 (inactive),-0.119,2.05,0.863,-0.0758
O=C1OCC=C[C@H]2OC34C=CCN(CCN5CCOCC5)C(=O)[C@H]3N(CCCCCCO)C(=O)[C@@H]4[C@@H]12 (stereo not given in full),-0.142,0.108,-0.0785,0.0266,-0.157,2.07,1.27,1.69 (inactive),0.334,-0.364,0.171,-1.4 (inactive),-1.1 (inactive),-0.918 (inactive),2.87,-0.608 (inactive),-0.0009,0.0056,-0.0123,0.0792
